Measured values as given in ChEMBL document CHEMBL4296182, “CO-ADD screening of NIH NCI Diversity Set V”.
For part of these data: Potency and affinity values are given separately.

Tests used:
[1] = test system: Staphylococcus aureus; assay: Antibacterial activity against Staphylococcus aureus MRSA ATCC 43300 (CO-ADD:GP_020); MIC in CAMBH media using NBS plates, by Resazurin F(560/590); assay type: functional; conditions: Concentration 20 uM, ASSAY_TEST Inhibition of Bacterial Growth, detection method Resazurin, Fluorescence (ex560/em590), MEDIA CAMHB, plate type 384well, CORNING #3640, time 18 hr
[2] = test system: Acinetobacter baumannii; assay: Antibacterial activity against Acinetobacter baumannii ATCC 19606 (CO-ADD:GN_034); MIC in CAMBH media using NBS plates, by Resazurin F(560/590); assay type: functional; conditions: Concentration 20 uM, ASSAY_TEST Inhibition of Bacterial Growth, detection method Resazurin, Fluorescence (ex560/em590), MEDIA CAMHB, plate type 384well, CORNING #3640, time 18 hr
[3] = test system: Escherichia coli; assay: Antibacterial activity against Escherichia coli ATCC 25922 (CO-ADD:GN_001); MIC in CAMBH media using NBS plates, by Resazurin F(560/590); assay type: functional; conditions: Concentration 20 uM, ASSAY_TEST Inhibition of Bacterial Growth, detection method Resazurin, Fluorescence (ex560/em590), MEDIA CAMHB, plate type 384well, CORNING #3640, time 18 hr
[4] = test system: Klebsiella pneumoniae; conditions: Concentration 20 uM; ASSAY_TEST Inhibition of Bacterial Growth; detection method Absorption (OD600); MEDIA CAMHB; plate type 384well; NBS; CORNING #3640; time 18 hr
[5] = test system: Candida albicans; conditions: 20 µM
[6] = test system: Cryptococcus neoformans; conditions: Concentration 20 uM; ASSAY_TEST Inhibition of Fungal Growth; detection method Resazurin; Absorption (OD600-OD570); plate type 384well; NBS; CORNING #3640

Row | SMILES | Inhibition [1] [%] | Inhibition [2] [%] | Inhibition [3] [%] | Inhibition [4] [%] | Inhibition [5] [%] | Inhibition [6] [%]
1 | c1ccc(-c2cn3ccccc3n2)cc1 | 26.82 | -4.96 | 13.79 | 17.46 | -0.09 | -2.58
2 | O=C(O)/C=C\c1cc2c(cc1[N+](=O)[O-])OCO2 | 16.17 | -13.7 | 7.39 | 10.81 | 3.76 | -6.94
3 | C=CCOCCN(CC)CC | -2.28 | -4.48 | -9.5 | 7.56 | 2.62 | 15.03
4 | O=C(O)CCNC1CCCCC1 | 7.12 | -7.34 | 6.52 | 12.82 | 3.1 | -1.65
5 | CC1(C)N=C(N)N=C(N)N1c1cccc(CN)c1.CCS(=O)(=O)O | 8.6 | -6.92 | 11.68 | 13.8 | 2.57 | -7.41
6 | COc1cccc2nc3cc(C)c(C)cc3nc12 | 20.84 | 3.71 | 12.65 | 1.37 | 1.48 | -8.3
7 | Cn1nc(NC(=O)C(F)(F)F)c2ncc(-c3ccc(Cl)cc3)nc21 | 20.42 | 13.75 | 1.31 | 13.33 | 2.95 | -3.57
8 | CCc1nc(N)nc(N)c1-c1ccc(N(C)Cc2ccccc2)c([N+](=O)[O-])c1 | -14.23 | -5.52 | 6.75 | 5.93 | 0.08 | -8.19
9 | Cc1ccc(NC(=O)N2CCN(C)CC2)cc1NC(=O)N1CCN(C)CC1 | 2.62 | 1.03 | -22.66 | 4.06 | 0.95 | 29.46
10 | CCCCNCC1CCCO1 (stereo unspecified) | 9.4 | -3.42 | 8.45 | 9.23 | -0.1 | -3.66
11 | Cc1cc(=O)oc2cc(OS(C)(=O)=O)ccc12 | -6.24 | -3.66 | 13.01 | 7.19 | 0.46 | -11.39
12 | O=C1OCC/C1=C\c1ccc2c(c1)OCO2 | 9.07 | -7.38 | 9.99 | 4.4 | 3.83 | 0.17
13 | Nc1ncnc2c1ncn2C=C=CCO | 13.44 | 8.12 | -2.59 | 6.59 | 1.58 | -2.86
14 | C#CC1(N2CCCCC2)CCCCC1 | 17.84 | -17.5 | 12.63 | -1.14 | -1.65 | -12.88
15 | CC1CN(CCN2CC(C)N(C=O)CC2C)C(C)CN1C=O (stereo unspecified) | -7.66 | -6.52 | -13.71 | 5.89 | 1.99 | 25.73
16 | CC(=O)Nc1ccc2cc3ccc(NC(C)=O)cc3nc2c1 | 13.51 | 10.7 | 0.73 | 15.61 | 3.5 | -4.12
17 | CC1=CC(C)(C)Nc2ccc(Cc3ccc4c(c3)C(C)=CC(C)(C)N4)cc21 | 2.44 | 4.53 | -20.49 | -0.68 | 14.9 | 28.4
18 | CSc1cccc(NC(=O)OC2CCCCCCCCCCC2)c1 | 23.58 | 6.29 | 14.03 | 20.05 | 2.81 | -2.07
19 | O=C1c2ccccc2C(=O)C1c1ccccn1 | -5.11 | -11.28 | 2.88 | 6.77 | 5.19 | -6.9
20 | Cc1c(COC(=O)NC(C)C)c(COC(=O)NC(C)C)c2n1CS(=O)(=O)C2 | 22.95 | -7.7 | 11.68 | 15.71 | 3.64 | -8.35
21 | O=C(C(=O)c1cccnc1)c1cccnc1 | 7.87 | -9.17 | 12.61 | 6.86 | -0.57 | -3.14

Row | SMILES | Inhibition [1] [%] | Inhibition [2] [%] | Inhibition [3] [%] | Inhibition [4] [%] | Inhibition [5] [%] | Inhibition [6] [%]
22 | O=C(Nc1cccc2c1N(C(=O)c1ccco1)CCC2)c1ccco1 | 23.38 | 8.42 | 4.6 | 13.8 | -1.4 | -2.48
23 | NC(=O)CCC(C(=O)O)N1C(=O)c2ccc(O)cc2C1=O (stereo unspecified) | 8.42 | 13.26 | -2.7 | 12.88 | 4.99 | -2.28
24 | Nc1ccc(Nc2ccccc2)c(S(=O)(=O)O)c1 | 8.54 | 9.36 | -14.68 | 15.42 | 18.9 | 17.91
25 | CC(=O)Nc1cccc(NC(C)=O)n1 | 23.71 | -5.95 | 17.6 | 13.05 | -2.4 | -1.6
26 | N#CNC(=N)c1ccccc1 | 0.25 | 1.21 | -14.26 | 9.63 | 1.62 | 22.72
27 | NS(=O)(=O)c1ccc(Cl)cc1[N+](=O)[O-] | -0.55 | -3.88 | 8.03 | 12.78 | 3.7 | 15.75
28 | O=C1NCN(CCO)CN1 | 3.46 | -3.91 | 8.55 | 4.75 | 0.72 | -3.9
29 | CCOC(=O)CC1(C)NC(C(=O)O)C(C)(C)S1 (stereo unspecified) | -14.37 | 0.02 | -11.39 | 5.07 | 3.25 | 0.86
30 | CNc1ncnc2c1cnn2C1CCCCO1 (stereo unspecified) | 3.48 | -13.53 | 9.64 | 6.75 | -2.26 | -11.76
31 | Cc1nc(O)c(Cc2ccccc2O)c(-c2ccccc2)n1 | 22.69 | -8.89 | 10.21 | 16.82 | 2.26 | 5.06
32 | Cc1cc(=O)[nH]c(N)n1 | 9.55 | -6.26 | 2.4 | 1.73 | 3.77 | -0.62
33 | CC12CCC(C(NC(=S)NN)C1=O)C2(C)C (stereo unspecified) | 2.53 | -10.15 | 7.86 | 9.19 | 1.53 | -9.53
34 | OC(c1ccccc1)(c1ccccc1)c1nccn1-c1ccccc1 | 0.11 | -3.61 | 5 | 3.43 | 1.72 | -7.88
35 | COc1cc(NC(=O)c2cc3ccccc3cc2O)c(OC)cc1Cl | 15.9 | 4.67 | -1.76 | 8.39 | 2.82 | -1.31
36 | Cc1[nH]c(=O)n(C(C)C)c(=O)c1Br | 12.85 | -11.08 | 12.66 | 5.3 | 0.37 | -6.73
37 | COC(=O)C1CC(O)C(O)C(O)C1 (stereo unspecified) | 17.7 | -10.09 | 12.92 | 15.79 | 1.86 | -4.69
38 | CCOC(=O)c1cc(-c2ccccc2)nc2ccc(C)cc12 [NEOCINCHOPHEN] | 2.82 | 5.48 | -14.74 | 14.7 | 9.92 | 24.59
39 | Cl.O=C(O)c1ccc(NCc2nc3ccccc3[nH]2)cc1 | 0.21 | -0.88 | -3.07 | 12.5 | 1.6 | -6.81
40 | COC(=O)CC1OCC=C2CN3CCC45C6=CC(=O)C(=O)C([N+](=O)[O-])=C6NC4C1C2CC35 (stereo unspecified) | 12.88 | -13.17 | 11.73 | 18.83 | -2.29 | -2.47
41 | CC1=CC(=O)C(/C(C)=N/c2ccccc2Cl)C(=O)O1 (stereo unspecified) | 7.59 | 14.34 | -12.7 | 12.66 | 20.8 | 0.4
